Screening data (PubChem BioAssay)
Hits are enriched below; roughly 10% of the tested compounds scored in any of these assays.
HP1b binding inh = HP1-beta chromodomain-methylated histone interaction inhibition | hit rate 0.56% among 390,000 | AlphaScreen HP1-beta / biotin-H3K9me3 peptide binding | P83916 | Potency, µM (titrated, usually from 114 µM), for the others: at the top dose activity change, negative = inhibition, most hits filed as inhibitors; note: nearly all actives have a fitted effect of over 70% in size
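Compound inhibition of the preformed complex between 50 nM HP1-beta and 50 nM biotinylated H3K9me3 peptide was read by AlphaScreen. Buffer was PBS pH 7.4 with 0.01% Tween-20. Incubations ran 30 min at room temperature, with 10 ug/mL donor/acceptor beads.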
BAZ2B inh = blocks human BAZ2B. hit rate 4.4% among 360,000. Potency, µM (titrated, usually from 114 µM), without a hit: at the top dose activity change, negative = inhibition, hits mostly inhibitors. AlphaScreen BAZ2B-H3K14Ac peptide displacement. Q9UIF8. AID 504333; note: % is set by controls: 0 for no effect and ±100 for the full control effect; nearly all actives have a fitted effect of over 60% in size
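AlphaScreen luminescence quantifies BAZ2B engagement of H3K14Ac peptide; the protein and biotinylated peptide are both at 50 nM final, buffer PBS pH 7.4 with 0.01% Tween-20, all steps at room temperature.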
G9a inh = G9a (human) methyltransferase inhibition; Q96KQ7; G9a H3K9 monomethylation, AlphaScreen, 2 h; Potency, µM (highest dose often 102 µM), for inactives: at the top dose activity, negative = inhibition, usual class: inhibitors; hit rate 8.8% among 350,000; AID 504332; note: % is set by controls: 0 for no effect and ±100 for the full control effect; nearly all actives have a fitted effect of over 75% in size
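Compounds were preincubated with 20 nM G9a for 15 min, after which biotinylated H3K9 peptide (500 nM) and SAM (20 uM) started a 2 h room-temperature reaction. Monomethylated product was quantified by antibody-based AlphaScreen chemiluminescence.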
GLS inhibitor = inhibitors of human glutaminase (GLS) | O94925 | GLS enzymatic activity, qHTS titration | Potency, µM (highest dose often 45.5 µM), for inactives: at the top dose activity change, negative = inhibition, actives largely listed as inhibitors | hit rate 0.21% among 410,000; note: % is set by controls: 0 for no effect and ±100 for the full control effect
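Two-point fluorescence kinetic (t0, 30 min RT) for hKGA; glutamate detected via glutamate oxidase–HRP–Amplex Red. Substrate: 1 mM L-glutamine solution; buffer 45 mM KH2PO4, pH 8.2.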
JMJD2A Tudor inh = JMJD2A Tudor domain (human) inhibition; O75164; AlphaScreen JMJD2A-Tudor / H3K4me3 peptide binding; Potency, µM (doses to about 114 µM), for inactives: at the top dose activity change, negative = inhibition, actives largely listed as inhibitors; hit rate 4.4% among 390,000; note: % is set by controls: 0 for no effect and ±100 for the full control effect; nearly all actives have a fitted effect of over 50% in size
Target sequence (O75164 whole entry, looked up, the tested form may be a part): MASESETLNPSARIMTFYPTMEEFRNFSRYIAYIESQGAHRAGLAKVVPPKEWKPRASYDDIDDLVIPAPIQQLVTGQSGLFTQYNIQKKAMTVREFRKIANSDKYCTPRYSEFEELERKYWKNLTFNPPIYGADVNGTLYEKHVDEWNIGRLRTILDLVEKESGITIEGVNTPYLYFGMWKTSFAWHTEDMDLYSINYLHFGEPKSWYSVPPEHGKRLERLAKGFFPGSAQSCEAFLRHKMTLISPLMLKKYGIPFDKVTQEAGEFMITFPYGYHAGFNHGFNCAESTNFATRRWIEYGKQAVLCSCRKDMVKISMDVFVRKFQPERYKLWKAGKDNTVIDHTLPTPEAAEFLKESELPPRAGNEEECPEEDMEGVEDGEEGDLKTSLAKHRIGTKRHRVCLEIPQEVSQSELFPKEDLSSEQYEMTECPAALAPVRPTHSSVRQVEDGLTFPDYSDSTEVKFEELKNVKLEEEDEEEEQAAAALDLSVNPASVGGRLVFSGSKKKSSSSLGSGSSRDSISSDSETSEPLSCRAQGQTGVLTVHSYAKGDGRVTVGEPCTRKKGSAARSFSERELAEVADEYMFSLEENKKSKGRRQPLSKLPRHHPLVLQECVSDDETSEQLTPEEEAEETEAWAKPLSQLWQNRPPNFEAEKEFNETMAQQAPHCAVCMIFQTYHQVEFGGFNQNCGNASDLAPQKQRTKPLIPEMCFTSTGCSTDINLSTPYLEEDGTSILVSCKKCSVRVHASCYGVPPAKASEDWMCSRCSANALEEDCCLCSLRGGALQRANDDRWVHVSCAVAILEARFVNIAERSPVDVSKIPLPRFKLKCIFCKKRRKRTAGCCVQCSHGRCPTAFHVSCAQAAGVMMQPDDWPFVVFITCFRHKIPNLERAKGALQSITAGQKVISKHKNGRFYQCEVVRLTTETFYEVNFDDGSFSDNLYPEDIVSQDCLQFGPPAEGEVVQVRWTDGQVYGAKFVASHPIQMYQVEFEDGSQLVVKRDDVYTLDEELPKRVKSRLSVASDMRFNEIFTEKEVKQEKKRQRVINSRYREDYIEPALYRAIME
* hit, by the source's call; ? = inconclusive; nt = not tested or not shown; [ ] = another dose, or the depositor's remark. Calls come from the whole dose curve; as a rule, active = well fitted curve in the direction sought with a large enough effect; inconclusive = small, poorly fitted or top-dose-only effect, or another doubt; inactive = no such curve, though single readings can be large; an effect the other way counts as inactive or inconclusive. Potency is the fitted concentration of half-maximal effect.

SMILES | HP1b binding inh | BAZ2B inh | G9a inh | GLS inhibitor | JMJD2A Tudor inh
Cc1ccc(NC(=O)C2CCCN2S(=O)(=O)c2ccc3nc(-c4ccccc4)[nH]c3c2)cc1F (stereo unspecified) | 29% | -36% | -29%[59 µM] | -8% | ?
COc1ccccc1CNC(=O)c1ccccc1C(=O)NC(CC(C)C)C(=O)NCc1ccccc1OC (stereo unspecified) | 3% | ? | -5%[59 µM] | 7% | 35µM*
Cc1cccc(CNC(=O)c2ccc3c(c2)N(C)C(=O)C2CCCCN32)c1 (stereo unspecified) | 10%[57 µM] | -13% | -17%[59 µM] | 5% | -19%
O=[N+]([O-])c1ccc(Cl)c(CN2CCSCC2)c1 | 4% | ? | ? | -1% | -29%
CC(C)CN(C(=O)CN(C)C(=O)Cc1ccc(Cl)cc1)c1c(N)n(CC(C)C)c(=O)[nH]c1=O | 15% | 2% | -40% | -1% | -15%
CCc1cccc(CC)c1NC(=O)c1ccc2c(c1)CCN2S(=O)(=O)c1ccccc1 | 7% | 1% | 2.5µM* | 0% | -12%
CCCSc1nc2c(c(=O)[nH]c(=O)n2C)n1Cc1ccc(C)cc1 | 25% | 8% | 6% | -5% | -13%
CNC(C)C#Cc1c(-c2cc(OC)c(OC)c(OC)c2)noc1C (stereo unspecified) | 6% | ? | 32µM* | 6% | ?
CCN(CCCNC(=O)COc1cc(=O)n(CC)c2ccccc12)c1ccccc1 | -5% | ? | 11µM* | 21% | ?
CCOC(=O)N1CCN(CC(=O)c2ccc(O)cc2O)CC1 | 20% | ? | ? | 7% | -12%
CCCS(=O)(=O)N1CC(=O)N(c2cc(C)cc(C)c2)C(C)(C(=O)NC2CCCCCC2)C1 (stereo unspecified) | -6% | 3% | 0%[59 µM] | -11% | -20%
CCOc1ccccc1CNC(=O)C1CCN(c2nnc(-n3c(C)ccc3C)s2)CC1 | 13% | -25% | -14%[59 µM] | 1% | -21%
COc1ccc(S(=O)(=O)N(c2onc(C)c2Cl)S(=O)(=O)c2ccc(OC)c(OC)c2)cc1OC | 32% | 79µM* | ? | 1% | 25µM*
O=C(CN1CCCc2ccccc21)Nc1cccc(S(=O)(=O)N2CCCC2)c1 | nt | nt | nt | 19% | nt
CCOc1ccccc1C(=O)Oc1c(Sc2ccccc2)c(C)nn1C(C)(C)C | 57% | 8% | -1%[59 µM] | -5% | -2%
COc1cccc(S(=O)(=O)N(C)C[C@@H]2OCc3cn(nn3)CCCC(=O)N([C@@H](C)CO)C[C@H]2C)c1 | nt | nt | nt | -1% | nt
CCOC(=O)c1cc(-c2ccccc2)n(CC(=O)Nc2ccc(OC)cc2OC)c1C | 46% | -6% | -17%[59 µM] | -11% | 22µM*
COCCn1c(C)cc(C(=O)COc2cccnc2[N+](=O)[O-])c1C | 11% | -31% | ? | 1% | -28%
CN(c1ccccc1C(=O)NCc1ccco1)S(C)(=O)=O | 28% | ? | -24%[12.7 µM] | ? | -24%[57.1 µM]
COc1ccc(CCN(C)Cc2cccc3ccccc23)cc1OC | 36% | -4% | 16%[0.501 µM] | 1% | -12%
Clc1ccc(-c2csc(N/N=C/c3ccco3)n2)cc1 | -12% | 35µM* | nt | ? | ?
CCCCCCCCN1C(=O)[C@H](CC(=O)NCCCCc2ccccc2)C[C@@]2(C(=O)OCC)CCCC=C12 | nt | nt | nt | 0% | nt
CCOc1cc(/C=N/NC(=O)c2ccc(=O)n(C)c2)ccc1O | 6% | -8% | nt | 7.9µM* | 0%
COc1ccc(OC)c(NC(=O)c2c(NCc3ccc(OC)c(OC)c3)sc3c2CCC(C)C3)c1 (stereo unspecified) | ? | ? | 13µM* | -12% | 50µM*
C/C(CC(=O)Nc1ccc(N(C)C)cc1)=N\NC(=O)Cc1csc(N)n1 | -8% | ? | 45µM* | 37% | ?
SMILES | HP1b binding inh | BAZ2B inh | G9a inh | GLS inhibitor | JMJD2A Tudor inh
COc1ccc(NC(=O)CC2C(=O)Nc3ccccc3N2CC(=O)N2CCCC2)cc1 (stereo unspecified) | 49% | 9% | 23%[12.7 µM] | 16% | -10%
Cc1cccc(-c2nc(SCC(=O)Nc3cccc(C(F)(F)F)c3)n3[nH]c(=O)cc3n2)c1 | ? | 50µM* | 11%[59 µM] | ? | 50µM*
COc1ccc(CCCc2n[nH]c(=S)o2)cc1 | 29% | ? | ? | 11% | -12%
CC(C)OCCCn1c(=O)c2ccccc2n2c(CCC(=O)O)nnc12 | 16% | -35% | 2% | 2% | -11%
[O-]/C(=C(\C(=S)Nc1cccc2ccccc12)[n+]1ccccc1)c1ccc(Cl)s1 | ? | 35µM* | ? | -3% | ?
Cc1cccc(NC(=S)NN2CCN(C)CC2)c1 | 37% | -21% | 56µM* | 2% | 10%
O=C(O)CCCCCNC(=O)c1ccc(Br)cc1 | 40% | ? | 50µM* | -12% | -16%[57.1 µM]
O=C(CN1CCCC1)N1CCCc2ccccc21 | ? | 50µM* | nt | 0% | 3.5µM*
O=C(N/N=C/c1ccc(-c2cccc([N+](=O)[O-])c2)o1)c1ccc([N+](=O)[O-])cc1 | -4% | -30% | 0% | -12% | -29%
COc1cccc(N2CCN(C(=O)CN3C(=O)COc4ccc(S(=O)(=O)N5CCC(C)CC5)cc43)CC2)c1 | 39% | -19% | -6%[59 µM] | 8% | -13%
O=C(Nc1ccc(O)c2c(=O)cc(-c3ccccc3Cl)oc12)c1ccc(F)cc1 | 29% | -2% | ? | -1% | -1%
N#Cc1ccc(N2CCN(S(=O)(=O)c3ccc4c(c3)CC(=O)N4)CC2)cc1 | nt | nt | nt | nt | -21%
CCCCCC(=O)Nc1ccc(N2CCOCC2)c(S(=O)(=O)Nc2ccc(OC)cc2)c1 | 10% | 9% | 11µM* | 3% | -15%
CSc1nc(=NC(C)=O)ss1 | ? | ? | ? | -2% | 32µM*
CCOc1ccccc1CN1CCNC(=O)C1CC(=O)NCCCn1cccn1 (stereo unspecified) | 52% | ? | 79µM* | -4% | -12%
O=C(COC(=O)/C=C/c1ccc([N+](=O)[O-])cc1)Nc1ccc2[nH]c(=O)[nH]c2c1 | 9% | 5% | 50µM* | 6% | -14%
O=C(CCC(=O)N1CCOc2ccc(Cl)cc21)NCCCN1CCN(c2ccccc2F)CC1 | 21% | ? | 89µM* | -3% | -19%
N/C(=N\OC(=O)CSc1ccccc1)c1ccncc1 | 50% | 0% | nt | 9% | 1%
Cc1ccc(Cl)cc1-n1ncc2c(Nc3ccc4c(c3)OCCO4)ncnc21 | 19% | -3% | 8%[59 µM] | -1% | -7%
NC(Cc1cccc2nsnc12)C(=O)O (stereo unspecified) | 5% | -5% | ? | -15% | 7.1µM*
CCOc1ccc(N2CC(C(=O)OCC(=O)c3ccc(OC)cc3)CC2=O)cc1 (stereo unspecified) | 7% | -12% | -10% | -5% | 56µM*
COc1ccc(C(=O)O)cc1NC(=S)NC(=O)c1ccc(-c2ccc(Cl)cc2)o1 | -21% | ? | 45µM* | 10% | ?
